# Six1-Eya2 inh: Six1/Eya2 interaction inhibition | Q15475+O00167 | AID 651725 | hit rate 0.56% among 360,000 | activity change, % (concentration not given with the values) | AlphaScreen GST-Six1/His-Eya2 binding, biochemical; stronger effect = lower value
#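 AlphaScreen with GST-Six1 and His-Eya2 (5X mix: 250 nM and 500 nM), glutathione donor and nickel acceptor beads; buffer 50 mM Tris pH 8.0, 300 mM NaCl, 1 mM TCEP; 1 h at 37 C in the dark.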
# CCT chaperon mod: modulators of cytosolic chaperonin (CCT/TRiC) activity. purified chaperonin ATPase assay, HTRF ADP detection, 30 min. activity change, % (no concentration beside the values), hits read low. hit rate 0.3% among 360,000. AID 651819; in the data active means activity change below about -30%
#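 First, chaperonin was dispensed at 40 nM or 20 nM final depending on batch activity. Next, compounds were pinned at 76 uM and ATP added at 10 uM. After 30 min at 37 °C, ADP detection reagents ran 30 min at ambient temperature.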
# Akt phos inh: blocks phosphorylation of Akt; Neuro2A IGF-stimulated pAkt S473 HTRF, 20 min; stronger effect = lower value; activity change, % for hits at 50 µM; hit rate 0.32% among 360,000; AID 651550; in the data active means activity change below about -80%; inconclusive means mostly about -51% to -80%
#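 Single-point screen (50 µM final compound) in Neuro2A cells stimulated 20 min with 6 nM IGF at 37 deg C. After lysis, Ser473-phosphorylated Akt read by HTRF (ex 330 nm, em 615/665 nm) as the 665/615 ratio.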
# CtBP-E1A inh: inhibitors of CtBP/E1A interaction; AID 651724; activity change, % (test concentration not listed); AlphaScreen GST-E1A/His-CtBP binding, 1536-well; stronger effect = lower value; hit rate 0.49% among 340,000
#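 Homogeneous bead-based format: GST-tagged E1A captured on glutathione donor beads, His-tagged CtBP on nickel acceptor beads; compounds precede bead addition by 2 h at 37 °C.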
# Numbers without * were called inactive; i = inactive; ? = inconclusive; . = not tested or not shown. An excerpt weighted towards active compounds, which were near 1.2% of everything screened. Unless noted, no stated cut-off is given here; in the data, active means activity change below about -65%; inconclusive means mostly about -30% to -63%; inactive means weaker than that. On the % scale 0 is the no-effect control and ±100 the full control effect.
SMILES,Six1-Eya2 inh,CCT chaperon mod,Akt phos inh,CtBP-E1A inh
N#Cc1nc(-c2ccc(OCc3ccc(Cl)cc3)cc2)oc1NCc1cccnc1,-7.0,-2.9,i,-2.0
CN(C(=O)C(Cl)Cl)C1CC2C=CC1C2 (stereo not given),-2.0,1.2,i,3.2
CCOC(=O)c1c(C)[nH]c(C(=O)OCC(=O)NC2CCS(=O)(=O)C2)c1C (stereo not given),0.2,-2.5,-112.5%*,-1.4
Cc1cc(C(=O)N/N=C/c2cccc([N+](=O)[O-])c2O)n[nH]1,-91.2*,0.3,i,.
O=C(NCc1cccs1)C1CC(=O)N(c2ccccc2)C1 (stereo not given),3.2,1.8,i,3.9
CC(NC(=O)C1CC=CCC1C(=O)O)C1CC2CCC1C2 (stereo not given),0.6,-0.4,i,7.4
C(=N\Nc1nc2ccccc2s1)/c1ccccn1,-73.0*,1.0,i,-85.9*
OC(CN1C2=NCCCN2c2ccccc21)c1ccc2c(c1)OCO2 (stereo not given),3.5,1.7,-100.8%*,-2.2
O=C(O)CCSCC(=O)Nc1c(C(=O)C2CC2)oc2ccccc12,-6.5,1.4,-99.6%*,1.9
COC(=O)C1=NN(c2ccccc2)C2(S1)SC(C(C)=O)=C(C)N2c1ccccc1 (stereo not given),?,1.6,-137.9%*,?
COc1ccc(N2CCN(C(=O)CSc3nnc4c(C)cc5cc(C)ccc5n34)CC2)cc1,-0.3,-0.9,i,-4.6
Cn1cccc1C(=O)Nc1nc(-c2ccccn2)cs1,-85.5*,-0.5,i,-89.1*
CCCn1nc(C(=O)NNC(=O)CCCOc2ccc(OC)cc2)c2ccccc2c1=O,-0.2,-76.4*,i,-6.5
COc1cccc(-c2nnc(SCC(=O)Nc3ccc4c(c3)OCCO4)n2Cc2ccco2)c1,?,2.0,-114.5%*,-17.9
COc1ccc(O)c(/C=N/NC(=O)c2ccc(N3CCCC3=O)cc2)c1,?,-2.8,i,-70.9*
CCCCn1c(SCC(=O)Nc2cc(C)on2)nc2ccccc2c1=O,-12.4,-3.7,-105.5%*,14.8
CCc1ccc(CCC(=O)Nc2sc(C)c(C)c2C(=O)OC)o1,-2.8,-0.4,-91.1%*,1.2
CCOc1c(Cl)cc(C(=O)Nc2cccc(C(=O)O)c2)cc1Cl,2.6,-1.9,i,.
O=C(NCc1cc([N+](=O)[O-])ccc1O)c1cccc(NS(=O)(=O)c2ccccc2)c1,-82.7*,0.7,i,-89.0*
Oc1ccc(CN2CCc3ccccc3C2)c2cccnc12,-94.0*,2.7,i,-95.0*
CCCCn1c(N)c(N(CCOC)C(=O)COC(=O)c2ccccc2NCCO)c(=O)[nH]c1=O,6.4,-0.7,i,-19.0
Cc1cc(C)cc(OCC(=O)Nc2nc(-c3ccccn3)cs2)c1,-17.9,1.6,i,-24.5
COc1ccc(C#Cc2c(-c3ccsc3)oc3ccc(-c4cc(OC)c(OC)c(OC)c4)cc23)cc1,2.6,-2.6,i,.
O=C1C(=O)N(CC2CCCO2)C(c2ccccc2[N+](=O)[O-])/C1=C(/O)c1ccccc1 (stereo not given),11.2,-49.4*,i,.
O=C(Nc1ccc(N2CCOCC2)cc1)c1csc([C@@H]2C[C@H](O)[C@@H](CO)O2)n1,3.8,-0.2,i,0.7
SMILES,Six1-Eya2 inh,CCT chaperon mod,Akt phos inh,CtBP-E1A inh
N#Cc1c(NC(=O)CSc2ncccn2)oc(-c2ccccc2)c1-c1ccccc1,-0.4,0.9,i,23.7
CCOc1ccc(C(=O)NCc2ccc3c(c2)OCO3)cc1OCC,-0.1,0.2,i,-7.7
COc1ccc(CNCc2ccncc2)cc1OC,-0.5,-65.1*,i,4.4
COCCN(C(=O)c1ccco1)C(C(=O)NC1CCCC1)c1cccs1 (stereo not given),-19.6,-1.8,-91.6%*,-9.5
COc1cc([N+](=O)[O-])cc(/C=N/NC(=O)C(C)Nc2ccccc2C)c1O (stereo not given),?,0.3,i,-73.2*
CCC(=O)Nc1ccc(C(=O)N/N=C/c2cc(Br)c(OC)cc2OC)cc1,-1.9,-0.5,i,2.3
COC(=O)C(C(=O)OC)=C(/C=C/N(C)C)N(C)C,10.9,0.6,-104.3%*,0.9
CCn1c(COc2ccc(C)cc2)nnc1SCC(=O)Nc1ccc2c(c1)OCCO2,-3.2,0.8,-108.2%*,2.0
O=C(/C=C/c1ccco1)Nc1nc(-c2ccccc2)cs1,-0.9,-2.9,i,0.3
CCC(=O)Nc1c(C(=O)N2CCN(c3ccccn3)CC2)cnn1-c1ccc(Cl)cc1,-1.4,-56.9*,i,2.7
CCOc1ccc(/C=N/NC(=O)c2nnn(-c3nonc3N)c2-c2ccc(OCC)cc2)cc1,-5.7,-2.7,i,2.1
CCOC(=O)/C(C#N)=C/c1cn(CCC(=O)O)nc1-c1ccc(Cl)cc1,2.9,-1.7,i,-9.3
